A number with no mark means an inactive call.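 Rule for the calls: active = GFP response above 150% of the DMSO level; inconclusive = fewer than 70 events counted for a yeast strain; inactive = the rest.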
Assay: AGP1-GFP expression modulators, hit retest, confirmation, cell-based, flow cytometry, S. cerevisiae, cherry picks (AID 2273);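 note: median GFP channel fluorescence over the whole cell population gate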
Conditions: S. cerevisiae AGP1-GFP strain, 3 h, at 10 µM

Row | Structure (SMILES) | GFP response, % of DMSO [%]
1 | Nc1nc2c(ncn2COCCO)c(=O)[nH]1 | 102
2 | O=c1[nH]c(=O)n([C@H]2C[C@H](O)[C@@H](CO)O2)cc1F | 102
3 | C[C@]12CCC(=O)C=C1CC[C@@H]1[C@@H]2C(=O)C[C@@]2(C)[C@H]1CC[C@]2(O)C(=O)CO | 104
4 | CC(=O)[C@@]1(O)CC[C@H]2[C@@H]3CCC4=CC(=O)CC[C@]4(C)[C@H]3CC[C@@]21C | 96.5
5 | CC(Oc1ccc(Cl)cc1Cl)C(=O)NC1=NN(c2ccccc2)C(=O)C1 (configuration not stated) | 102
6 | CCOC(=O)c1ccc(NC(=O)CCc2nc(-c3cccc(C)c3)no2)cc1 | 95.8
7 | Cc1ccc(C2=NOC(=O)/C2=C\c2ccc(C)o2)cc1 | 97
